Data taken from ChEMBL document CHEMBL3988442, “University of Dundee, Small-Polar-MMV Screening Library” (2021).
Hit rate of the full screen: of about 48,000 compounds, about 13,000 (27%) showed an effect of 50% or more. The list shows a part of the results.

system: Wolbachia pipientis; experiment: Anti-Wolbachia Cell-Based Screen; assay type: functional; parameters: scale not given: in the data most compounds retested in dose-response had high values; conditions: 5 µM

| Compound | Percent Effect |
| --- | --- |
| NC(=O)CSCCC(=O)NCC1CC1 | 101.8% |
| Cc1ccnn1CCC(=O)N1C[C@H]2CC[C@@H]1CN(CC(=O)N(C)C)C2 | -3.709% |
| CCn1ncc2c1CCCC2NCC1=Cc2ccccc2OC1 (centres undefined) | -5.815% |
| CCC(NCc1ccccc1)c1ccccc1OCC(=O)NC (centres undefined) | -0.2413% |
| COC(=O)c1ccc(CNC(=O)CN2C[C@@H](NC(C)=O)[C@H](C(C)C)C2)o1 | 2.567% |
| Cc1c(C(=O)N2CCC(c3nc(C)n4ccsc34)CC2)cnn1C | 112.4% |
| COc1ccc(OCCN(C)CCCn2cnc3c(N)ncnc32)cc1 | 102.2% |
| O=C(CCCNc1ncccn1)N1CCCC(n2cccn2)C1 (centres undefined) | 2.216% |
| COC(=O)NCC(=O)N1CCC(Oc2cccc(C)c2)CC1 | -5.707% |
| CCC(=O)Nc1nnc(CCOc2cccc(OC)c2)s1 | 0.4737% |
| COC(=O)C1CCN(C(=O)c2ccc(NS(C)(=O)=O)c(C)c2)CC1 | -4.777% |
| CC(=O)Nc1nc(C2CCN(C(=O)c3cncs3)CC2)cs1 | 107.2% |
| O=C(NCC1(O)CCSCC1)c1ccoc1 | -3.908% |
| CCC[C@@H]1CN(C(=O)c2c(F)ccc(C)c2Cl)C[C@H]1C(=O)O | 10.65% |
| Cc1cccc(OC2CCN(C(=O)Cn3ccc4ccccc43)CC2)n1 | 1.872% |
| COc1nccc(N2CCN(Cc3ccc(C)cc3)C(=O)C2)c1C#N | 5.242% |
| Cc1nc(C)n(C2CCCN(C(=O)CCOCC(C)C)C2)n1 (centres undefined) | 96.93% |
| Cc1nc(CN(C)C2CCCN(c3cccnn3)C2)nc2ccccc12 (centres undefined) | 87.46% |
| O=C(NCCCn1ccnc1)c1cccnc1OCC(F)(F)F | 88.67% |
| Cc1cc(C(C)NC(=O)N2CCC(n3cncn3)CC2)c(C)s1 (centres undefined) | 2.137% |
| COc1ccccc1OCCCc1cccc(C#N)n1 | -3.599% |
| CN(CCc1ccncc1)Cc1nccn1Cc1ccccc1 | 0.009024% |

| Compound | Percent Effect |
| --- | --- |
| O=C(O)C(F)(F)F.O=C(O)C(F)(F)F.c1csc(CN2CCO[C@H]3[C@H](OCCN4CCCC4)CC[C@@H]32)n1 | 6.605% |
| CCc1nc(C)c(-c2nccn2CC2CC(=O)N(CC)C2)[nH]1 (centres undefined) | -26.8% |
| CN1CCOC(CN(C(=O)CCCn2cccn2)c2nccs2)C1 (centres undefined) | 81.94% |
| CSCCc1c(-c2ccccc2)ncn1CC(C)(C)N1CCOCC1 | 0.5421% |
| O=C(O)c1nc(SCc2ccccc2)ncc1Br | 220.2% |
| CS(=O)(=O)N1Cc2nccn2CC(CN2CCCC2=O)C1 (centres undefined) | -14.04% |
| CC(C)CNC(=O)[C@H]1CCS(=O)(=O)[C@@H]2CN(Cc3ccc(F)cc3)C[C@H]12.O=C(O)C(F)(F)F | 118.4% |
| CC(C)N1CCCC1c1csc(N)n1 (centres undefined) | 125.7% |
| CC(C)CN1CCCn2nc(CNC(=O)Cc3cccc(O)c3)cc2C1 | 6.027% |
| COc1ccc(NC(C)c2ccc(C#N)cc2)cc1N1CCCC1=O (centres undefined) | 11.24% |
| CC(=O)NC1(C(=O)N2CCC(Nc3cccnn3)CC2)CCCCC1 | 6.747% |
| Cc1occc1C(=O)NCC(=O)NCCOc1cccc(Cl)c1 | 23.6% |
| Cc1nccn1CC1CCCN1S(=O)(=O)Cc1ccon1 (centres undefined) | 0.377% |
| CCc1nnc(CN2CCCCC2Cn2cncn2)o1 (centres undefined) | 78.77% |
| Nc1nc(N2CCCCCC2)ncc1C(=O)NCc1ccc(F)c(Cl)c1 | 114.6% |
| Cc1ccc(N2CC[C@H]3OCC[C@@]3(C(=O)NC(C)C)C2)nn1.O=C(O)C(F)(F)F | -2.332% |
| CNC(=O)C1CCCCN1C(=O)Cc1csc(-c2ccc(C)o2)n1 (centres undefined) | 7.331% |
| COc1ccnc(N2CCCN(Cc3ncc(C(C)C)o3)CC2)n1 | -1.774% |
| CCSc1cc(C(=O)N(Cc2cnn(C)c2)C(C)C)ccn1 | -10.41% |
| Cc1ccc(F)c(NC(=O)CCC(=O)N(C)Cc2nc(C)c[nH]2)c1 | -39.22% |
| O=C(O)CC(O)(CC(=O)O)C(=O)O.O[C@]1(c2ccccn2)CC[C@@H]2CN(Cc3cccc4ncccc34)C[C@@H]21 | -10.13% |
| CNCC(=O)N1CCCC1c1nc(C(C)C)no1 (centres undefined) | 10.93% |

| Compound | Percent Effect |
| --- | --- |
| CCC(=O)Nc1cccc(OCC(=O)N2CC=CC2C(C)C)c1 (centres undefined) | 89.02% |
| CC1(C)CN(S(=O)(=O)N2CCCC2)CC1c1ccccc1 (centres undefined) | -16.61% |
| Cc1cnn(CC2CCCCN2Cc2nc(-c3ccoc3)no2)c1 (centres undefined) | 6.468% |
| CN1C(=O)C2(CCN(C(=O)c3cccnc3)CC2)c2cccc(F)c21 | 5.447% |
| O=C(CN1C(=O)c2ccccc2CS1(=O)=O)c1ccc(Cl)cc1 | -11.99% |
| COc1ccccc1CN(Cc1nc2c(cnn2C)c(=O)[nH]1)C1CC1 | 17.98% |
| Cc1cccc(N2CC[C@H]3CO[C@H](CN(C)Cc4ccco4)[C@H]3C2)n1 | 108.5% |
| O=C(CC1CC1)N1CCn2cc(Cn3cncn3)nc2C1 | 0.5446% |
| Cc1nc(C)n(CC2CN(c3ccc(C#N)cn3)CCO2)n1 (centres undefined) | -2.345% |
| O=C(c1ccnnc1)N1CC2(CCN(c3ncccn3)C2)C1 | -3.842% |
| CCOC(=O)CCNC(=O)N1CCN(c2nc3ccccc3n2C)CC1 | -6.682% |
| Cc1n[nH]c(C2CN(CCCOc3ccc(F)cc3)CCO2)n1 (centres undefined) | -9.596% |
| O=C(NCC1CCSCC1)N(CCCO)C1CCc2ccccc21 (centres undefined) | 6.335% |
| Cc1ccc(CNC(=O)c2c[nH]nc2NC(=O)C2COCCO2)cc1 (centres undefined) | -26.91% |
| CC(C)c1nc(CN2CCCCC2)cs1 | -7.213% |
| CC(C)(CNC(=O)C1CCCN(C(N)=O)C1)c1cccc(Cl)c1 (centres undefined) | -3.245% |
| Cc1ccc2nc(CN3CCC(O)(Cn4ccnc4)CC3)cc(O)c2c1 | -4.196% |
| Cc1ccoc1C(=O)N1CC[C@H]2[C@@H]1CCC(=O)N2c1cccnc1.O=C(O)C(F)(F)F | -7.796% |
| Cc1ccc(C(=O)Nc2cccc3c2C(=O)NC3)c(C)n1 | -2.739% |
| CC(C)N1CCN(C)CC(Cc2cc(N(C)C)ncn2)C1 (centres undefined) | 93.36% |
